Source: the supplement of paper PMC12632987

B1: GBRAPL2_0_7241 (protein)
chain: MEELLKRLLSLSLEEAKAEIKRLAEEVIKLIKEDPEKGKKEAEELVEVFAEYLIKSKNEELLEVIEEEVDKIVKEVAKIDPNFAAYLDSIIGSAIAEVES
B2: GBRAPL2_0_7242 (protein)
chain: MEELLEELLSLSLEEAKARIRELAEEAIKLLKEDPEEGKKYAEELVEVFAEVLEKTKNEELREVIEEEVDRIVKEAAEIDPNFAAYLASIMGSAIYEVES
B3: GBRAPL2_0_7243 (protein)
chain: MEELLKELLSLSLEEAKAAIKELAEEAIKLIREDPEKGIKYAEELMEVFAEVLEKRKDEELLKVIEEAVEKIVEEVAKVDPNEAAYIDAIFGSAVMEVEG
B4: GBRAPL2_0_7244 (protein)
chain: MEELLKRLLSLSLEEAKKEIKELAEKVIKLIREKPEEGIKAAEELMEVFAEVLVERKDEELEEVVEEAVDAIVEEVAKVDPNAAAYIDAIFGSAIMEVEG
B5: GBRAPL2_0_7245 (protein)
chain: MEELLEKLLSLSLEEAKKKIKELAEKAIKLIKEDPEKGIKEAEKLAEVFAEVLEKRKDEELLKVIEEAIDKIVKEVAKVDPNAAAYIDAIFGSAIMEVEG
B6: GBRAPL2_0_7246 (protein)
chain: MEELKKELLSLSLEEAKKKIKELAEKVIKLIKEDPEKGIEEAEKLTEVFAEVLVERKDEELKKVVEEAVEKIVEEVKKVDPKAAAYIDAIYGSALMEVEG
B7: GBRAPL2_0_7247 (protein)
chain: MEELLKELLELSVEEAKKKIKELAKKAVELIKKDPEKGLEEAEKLAEVFAEYLEETKNEELAEAVDEAARLLVEEAEKVDPNAAAYIASEVGSALLDLEM
B8: GBRAPL2_0_7248 (protein)
chain: MEELLKELLSLSTEERKKKIKELAKEAVKLIKEDPEKGLEAAIELAEVFAKVIEETKNEEIAEVVDEAIDLIVKEAAEVDPNAAAEIASIVGSALLELEM
B9: GBRAPL2_0_7249 (protein)
chain: MEEELKELLSLSTEEAKKKIKEKAKEVIELIKKDPEEGLKAAEELAEIFAEYLEKTKNEELEEVIDEAIDEIVKEVAKVDPNEAAYIDAIIGSAIMEVEG
B10: GBRAPL2_0_7250 (protein)
chain: MEELLKELLSLSLEEAKKKIKELTEEVIKLIEKDPKKGLEKAIELAEIFAEYLIERKNEELEEVIDEAIDKLVKKVAEVDPNEAAYIDAIIGSAIMEVEG
B11: GBRAPL2_0_7251 (protein)
chain: MEELLEELLSLSLEEAKKKIKELAEKVIKLIKEDPEKGLEEAEKLAKVFAEYLIETKNEELEKVIDEAIDKIVKEVAKIDPNKAAYIDAIIGSAIMEVES
B12: GBRAPL2_0_7252 (protein)
chain: MEELLKELLSLSLEEAKAAIEKLAEEVIKLIEKDPEKGLKAAEELAEVFAEYLIERKNEELEEAIVKAIDKLVKEVAKVDPNKAAYIDSIIGSAIMEVEG
B13: GBRAPL2_0_7253 (protein)
chain: KEELLEKLLSLSIEEAIKEVKKLAEEVIKYIKEKPEEGLKKAEELAEIFAELIEARKDEKLIKAVEEAIEKIVEEAKKIDPNEAAYIASIIGSALYEVES
B14: GBRAPL2_0_7254 (protein)
chain: MEKLLKELLSLSVEEAQKAIKEEAEKVVKYLKEDPEKGLEKAEELAEVFAELLKERKDEKLEETIEEAIDKIVKEAAKIDPNKAAYIAAIIGSALYEVES
B15: GBRAPL2_0_7255 (protein)
chain: LEEVLKKMKESSIEEAVELAKEEADRLVADPSVTPEEFEEAAVALLEVLAEKAKEEKTEEALELLEEAVDYLTELAKKVDPDVAAFIDTYGGSLLYELEE
B16: GBRAPL2_0_7256 (protein)
chain: LEEVLEEMKKLSIEEAAKLAKEYAEKLLADPSVTPEEFLEAIEKLLEVLAEKVKEEKTEEALEIFEEAVDYFTALAAKIDPNLAADVATYGGSLLYEIEE
B17: GBRAPL2_0_7257 (protein)
chain: MEEVLKKMKELSIEEAAKLAKEEIEKLVADPSVTVEELEEAIEKLLEVLAEKVKEEKTEEALEILDEFVDYATELAAKVDPNLAAYVASYGGSLLYELEE
B18: GBRAPL2_0_7258 (protein)
chain: LEEILKEMKTLSIEEAAELAKEEAERLVADPSVTPDEFEAAAFAMLEVLAEKVKKEKTEEALEIFDEAVDHFTALAAKIDPLTAAAVATHGGSLIYEIES
B19: GBRAPL2_0_7259 (protein)
chain: LEEVLEEMKELSIEEAAELAKKYVKELVADPSVTPEQFLEAAEALLEVLAEKVKEEKTEEALEIFDEAVDYFTEEAKKIDPETAAAVATYGGSLLYEIES
B20: GBRAPL2_0_7260 (protein)
chain: MEEVLEKMKKLSLEEATKLAKEYLEKLRADPNVTKEEFEEAAEKLLEVLAEKAKKEKTEEALELFDEFVDYFTELAKKIDPNLAAYIASYGGSLLYEIES
B21: GBRAPL2_0_7261 (protein)
chain: MEEVLEKMKKLSIEEAAKLAKEYLEKLRNDPSVTPEEFEEAALKILEVLAEKVKKEKTEEALEIFEELVDYATKLAAEIDPNLAAYIDSYGGSLIMELEE
B22: GBRAPL2_0_7262 (protein)
chain: MEKVLEEMEKLSIEEAAKLAKEYAEKLKADPSVSPEQFEEAVLALLEVLYKKVKKEKTEKALEIFEEAVDYFTELAAEVDPNLAAYVDSYAGSLIMELEE
B23: GBRAPL2_0_7263 (protein)
chain: LEKVLEEMKKLSIEEAKKLAKEYLEKLRDDPSVTPEEFLEAALKILDVLYEKVKKEKTEEALEIFEEFRDFAVELAAKVDPNIAAEVDSYAGSLIMELEE
B24: GBRAPL2_106_7264 (protein)
chain: EGLEKARKLAKEALEKAKKLPEAFKKGDEEAIDELLELLDELTRLAIELGLDEVAALVADAFDNVFAASEDPETAEEDLEEAIKDLEEALKLIEKKIKEL
B25: GBRAPL2_106_7265 (protein)
chain: SGLEELLKLLEEALEKAKKLPEAFKKGDEEAVDELLELLDEATRLAIELGLDEVAALVAAAFDDVFAASEDPETAEEDFEEAIEDLEEAKELVEKRLEEE
B26: GBRAPL2_106_7266 (protein)
chain: EKLEELKKLLEEALELAKKLPEAFKAGDEEAIDELLDLLDEATRLAIELGLDEVAALVADAFDNVFAASEDPETAEEDFKEAIKNLEEALKLVEEELKKL
B27: GBRAPL2_106_7267 (protein)
chain: EKLKELLKQLEELAKKIEELLKKADENDEELIDETLELLNEATRQAIEAGLDEVAALLADAFNHVFEAKENPEERKENLEEALKDVKEAIKLVKKKIKEA
B28: GBRAPL2_106_7268 (protein)
chain: KKLEEILEELEEALELVEELLERAEEKDEELLDETLELLDRVTRLAIEAGLDEVAALVADAANDVFAAEEDPENRKEYLERAKEDLEEAIKLVKEKIKEA
B29: GBRAPL2_106_7269 (protein)
chain: EELKELLEKLKELKEKIEELLEKAEEKDEELYDETIELADEVTRLAIELGLDEVAALIADAANDIFEALENPEERKEDLEEALEDVEEAIKLVEEEIKKE
B30: GBRAPL2_128_7270 (protein)
chain: MKIVELDVNVKDEESYELALEILDEIAKNSSPEVKDLAEAARDLVEEAKKRGFGENVTAVDILSDEDAEELKKIYEELKKKYGEEKVNSVLELEISDVPP
B31: GBRAPL2_128_7271 (protein)
chain: KKIVEIDVDIKDEESYNLALEILDEISENSSPEVKKLADAAKDLVESAKEEGFGENVTAVDILSDEEAALLQKIYEEIKKKYGKEKVNSVVKLDISDVPP
B32: GBRAPL2_128_7272 (protein)
chain: MKLVEITINIKDEESYNLAIEILDRIAEKSSPEVADLADAAKDAAEIAAENGYDEKVVVVDVLSEEEAEELKKIYEEIKKELGEEKVKSVVELEITDIEP

Each binder was assayed against GABARAPL2, P60520 (assay: median log2 fold change of GCK-ALFA target abundance (FLAG IP / Myc IP barcode read proportion) (log2 ratio); each designed protein is fused to an ALFA-tag nanobody in HEK293 cells to bring the named protein to FLAG-tagged glucokinase (GCK); Myc marks an untargeted standard; higher = target protein stabilised (more abundant)). Details: target protein: 3xFLAG-MCP-GCK-ALFA reporter; HEK293 landing pad (RPLP).
Chain of GABARAPL2, P60520 (P60520 whole entry, the tested form may be a part): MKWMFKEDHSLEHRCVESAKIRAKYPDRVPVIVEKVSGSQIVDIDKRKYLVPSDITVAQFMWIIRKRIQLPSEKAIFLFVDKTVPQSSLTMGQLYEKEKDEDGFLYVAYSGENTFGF
Outline: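 An ALFA-nanobody-fused binder library was recombined into HEK293 landing-pad cells and induced with 2 μg mL^−1 doxycycline. Cells were transfected with a plasmid expressing a FLAG-tagged target and a Myc-tagged standard. After 48 h, lysates underwent anti-FLAG and anti-Myc immunoprecipitation, and circular RNA barcodes were reverse transcribed, amplified and sequenced. Target abundance is the per-binder median log2 ratio of FLAG to Myc barcode read proportions. Barcodes needed ≥10^−7 proportion in both replicates, binders ≥3 barcodes per replicate, and a 10^−6 pseudocount was added; the two replicates were pooled.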

Binder | median log2 fold change
B1 | 0.00211
B2 | 0.159
B3 | 0.0124
B4 | -0.291
B5 | 0.154
B6 | 0.169
B7 | -0.0333
B8 | 0.0975
B9 | -0.0458
B10 | -0.0651
B11 | -0.108
B12 | 0.0463
B13 | 0.152
B14 | 0.0528
B15 | -0.088
B16 | 0.0867

Binder | median log2 fold change
B17 | -0.0513
B18 | -0.0288
B19 | 0.154
B20 | 0.248
B21 | 0.0589
B22 | 0.203
B23 | 0.11
B24 | -0.195
B25 | -0.285
B26 | 0.00104
B27 | 0.226
B28 | -0.012
B29 | -0.274
B30 | -0.268
B31 | -0.852
B32 | -0.21
